# From paper PMC4336329 (PLoS ONE, 2015)
# Screen size: about 310,000 compounds; about 14,000 (4.5%) showed an effect of 50% or more. The effect is printed as a negative number. What follows is part of a selection rich in strong results, with near analogues and random picks from the rest.
# Target: human ether-à-go-go-related gene (hERG) potassium channel (human, UniProt Q12809)
# Assay: primary screen, population patch clamp on CHO cells stably expressing hERG; higher = less effect of the substance
# 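Further: peak tail current of the secondary pulse compared with the same well before compound.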
# human ether-à-go-go-related gene (hERG) potassium channel, sequence (Q12809 whole entry, looked up): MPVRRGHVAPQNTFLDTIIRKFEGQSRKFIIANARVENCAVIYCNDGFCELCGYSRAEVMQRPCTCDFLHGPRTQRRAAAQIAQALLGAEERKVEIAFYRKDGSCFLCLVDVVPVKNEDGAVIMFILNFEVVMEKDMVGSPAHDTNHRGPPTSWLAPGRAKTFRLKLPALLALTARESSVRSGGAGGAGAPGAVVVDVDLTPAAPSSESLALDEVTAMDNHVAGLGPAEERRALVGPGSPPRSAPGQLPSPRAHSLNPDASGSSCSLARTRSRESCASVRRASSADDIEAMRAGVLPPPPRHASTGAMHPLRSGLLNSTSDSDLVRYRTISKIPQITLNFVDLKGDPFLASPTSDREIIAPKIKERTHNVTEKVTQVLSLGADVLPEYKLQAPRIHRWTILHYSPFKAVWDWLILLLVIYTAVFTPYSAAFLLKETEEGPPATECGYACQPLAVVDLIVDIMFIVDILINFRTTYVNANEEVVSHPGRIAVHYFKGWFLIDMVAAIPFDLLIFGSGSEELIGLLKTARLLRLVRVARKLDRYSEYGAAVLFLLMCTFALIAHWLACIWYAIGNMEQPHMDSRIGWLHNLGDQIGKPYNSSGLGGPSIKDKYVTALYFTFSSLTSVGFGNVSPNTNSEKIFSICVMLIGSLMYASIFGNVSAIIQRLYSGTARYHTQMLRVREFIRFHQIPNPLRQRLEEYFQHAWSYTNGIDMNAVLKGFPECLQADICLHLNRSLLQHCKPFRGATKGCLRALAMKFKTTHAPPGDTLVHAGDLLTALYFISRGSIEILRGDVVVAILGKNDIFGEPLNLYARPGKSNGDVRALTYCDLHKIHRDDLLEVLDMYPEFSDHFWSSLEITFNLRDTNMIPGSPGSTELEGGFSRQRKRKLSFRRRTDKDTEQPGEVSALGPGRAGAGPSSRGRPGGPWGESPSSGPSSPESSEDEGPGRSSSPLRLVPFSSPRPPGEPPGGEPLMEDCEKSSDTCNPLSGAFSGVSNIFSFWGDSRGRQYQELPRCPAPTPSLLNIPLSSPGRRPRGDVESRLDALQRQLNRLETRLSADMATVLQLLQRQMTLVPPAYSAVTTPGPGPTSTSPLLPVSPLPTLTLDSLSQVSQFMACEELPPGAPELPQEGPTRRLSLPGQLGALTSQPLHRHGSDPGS
row,SMILES,"hERG current change (%, negative = inhibition) at 10uM"
1,O=C(CN1CCN(CCN2C(=O)c3cccc4cccc(c34)C2=O)CC1)c1ccc(F)cc1,-42.4%
2,NC(=O)C1CCN(c2ccnc3cc(Cl)ccc23)CC1,-51.6%
3,CC1(C)CC(=O)C([N+](=O)[O-])=C(NCCCC(=O)O)C1.O,15%
4,Cc1ccc(C(=O)N/C(=C\c2cn(C)c3ccccc23)C(=O)NCCCn2ccnc2)cc1,-7.74%
5,O=C(COC(=O)C1CSC2(c3ccc(F)cc3)CCC(=O)N12)NC(=O)NC1CCCC1 (centres unmarked),-4.24%
6,Cc1c(NC(=O)C(C)OC(=O)CNC(=O)c2ccc(C(C)(C)C)cc2)c(=O)n(-c2ccccc2)n1C (centres unmarked),13.2%
7,Cc1oncc1-c1cn2ccccc2n1,6.61%
8,CC1CC(C)CN(CCCNC(=O)C2CCN(c3nnc(-n4cccc4)s3)CC2)C1 (centres unmarked),-28.3%
9,Cc1cccc(OCC(O)Cn2c(=N)n(Cc3ccccc3)c3ccccc32)c1.Cl (centres unmarked),-71%
10,Cc1ccc(C(C)C)c(OCCN2CCc3ccccc3C2)c1.Cl,14.5%
11,Cc1ccccc1-n1c(Cn2c(=O)sc3ccccc32)nnc1SCC(=O)NCC1CCCO1 (centres unmarked),-2.85%
12,COc1ccc(Nc2nc(N)nc(CN3CCC(C)CC3)n2)cc1,-75.4%
13,C[C@H](NC(=O)c1[nH]cnc1C(=O)Nc1ccc(CNC(=O)OC(C)(C)C)cc1)C(=O)OC(C)(C)C,17.2%
14,CCOc1ccc(NC(c2ccccn2)c2oc(CO)cc(=O)c2O)cc1 (centres unmarked),5.43%
15,Oc1ccc(N2CCN(c3ncnc4sc5c(c34)CCC5)CC2)cc1,-7.35%
16,O=C(c1ccncc1)N1CCN(S(=O)(=O)c2ccc(F)cc2)CC1,15.2%
17,Cc1cccc(C(=O)NCCCN(C)CCCNC(=O)c2cccc(C)c2)c1,-52.2%
18,CCN(CC)S(=O)(=O)c1cccc(-c2nnc(SCc3nc4ccccc4s3)o2)c1,-3.82%
19,CC1(O)CC(=O)N(c2ccccc2)O1 (centres unmarked),-1.7%
20,Cc1ccc(C(c2nnnn2CC2CCCO2)N2CCN(C(=O)c3ccco3)CC2)cc1 (centres unmarked),-4.13%
21,COc1ccc(N2CCN(C(=O)COC(=O)c3ccc(-n4nc(C)cc4C)cc3)CC2)cc1,-1.95%
22,CCOc1ccc(CNC(=O)c2ccc(Sc3ccc(C)cc3)c(NC(C)=O)c2)cc1,-4.85%

row,SMILES,"hERG current change (%, negative = inhibition) at 10uM"
1,COc1ccc(S(=O)(=O)CCC(=O)N2CCN(c3ccc(C(C)=O)cc3)CC2)cc1,-45.9%
2,CCOc1ccc(Cc2nnc(N)s2)cc1OCC,-6.21%
3,CCN1C(=O)C(CC(=O)Nc2ccc(F)cc2)N(CCc2ccc(OC)cc2)C1=S (centres unmarked),-0.637%
4,COc1ccc(C(=O)c2c3ccccc3[n+]([O-])n2CCC(N)=O)cc1,13.1%
5,CCOC(=O)CNC(=O)CSc1ccc(-c2nc3ccccc3[nH]2)cn1,-6.35%
6,O=C(NCc1ccccc1)c1onc(CSc2ccccc2)c1C(=O)NCC1CC1,-33.4%
7,Cc1ccc(NC(=O)COc2ccc(CCO)cc2-n2nc3ccccc3n2)cc1C,6.89%
8,O=C(CNc1cccc(S(=O)(=O)N2CCCCC2)c1)Nc1cccc(F)c1,-9.9%
9,O=C1CC(NNc2nc3ccccc3s2)C(=O)N1c1ccc(F)cc1 (centres unmarked),3.25%
10,CN(CC(=O)N1CCN(c2ccccn2)CC1)S(=O)(=O)c1cccc2nsnc12,-23.6%
11,O=C(c1ccc([N+](=O)[O-])cc1)N1CCN(c2ncccn2)CC1,-77.8%
12,Br.CN1C(c2ccc(F)cc2)=CS/C1=C(/C#N)c1nnc(N2CCOCC2)n1-c1ccccc1,-23.8%
13,Cc1ccc(/C=C2\SC(=S)N(CCC(=O)NNC(=O)c3cccnc3)C2=O)cc1,1.06%
14,COCCn1c(SCC(=O)N2CCCc3ccccc32)nc2cccnc21,-16.5%
15,CCOC(=O)C1CCCN(Cc2ccccc2OCC)C1 (centres unmarked),-2.92%
16,COc1ccc(OC)c(C(=O)c2c(C)oc3cc([N+](=O)[O-])c(O)c([N+](=O)[O-])c23)c1,13.3%
17,Nc1ccc(Oc2ccc(Br)cc2)cc1,-4.61%
18,COc1cccc(-c2cc(C(=O)Nc3ccccc3)c3ccccc3n2)c1,8.07%
19,CCSc1ccc2nnc(-c3cccc(F)c3)n2n1,-33.6%
20,COc1c(C)cc(C(=O)C2CCCN(Cc3cnc(C)s3)C2)cc1C (centres unmarked),-7.68%
21,CN(NC(=O)COc1ccccc1)C1=NS(=O)(=O)c2ccccc21,26.1%
22,CC(=O)c1sc(NC(=O)C2CC(=O)N(Cc3ccco3)C2)nc1-c1ccccc1 (centres unmarked),-59.4%

row,SMILES,"hERG current change (%, negative = inhibition) at 10uM"
1,Brc1ccc(-c2cnc3n2CCCC3)cc1,-34.2%
2,COCc1cc(C)nc(SCC(=O)Nc2ccc3c(c2)OCCO3)c1C#N,13.4%
3,Cc1ccc(N2CC(O)(c3cccs3)[N+]3=C2CCCC3)cc1.[Br-] (centres unmarked),-32.3%
4,Cc1ccc2c(c1)C1CN(C)CCC1N2S(=O)(=O)c1ccccc1F (centres unmarked),-32.4%
5,Cc1cccn2c(NCc3ccc4c(c3)OCO4)c(-c3ccc(O)cc3)nc12,-22.6%
6,COc1ccccc1NC(=O)c1cc(N)cc(C(=O)Nc2ccccc2OC)c1,-50.6%
7,Cc1ncc(CN2CCCC(C(=O)Nc3ccc(-c4ccco4)cc3)C2)n1C (centres unmarked),-59.6%
8,Cc1cc(C(=O)Nc2ccc3ccccc3c2)c(C)o1,6.68%
9,Nc1ccn([C@H]2CS[C@@H](CO)O2)c(=O)n1,18%
10,CC(C)c1nc2oc3c(NCC4CCCO4)ncnc3c2c2c1CCC2 (centres unmarked),-27.4%
11,CC(C)OCCCn1c(=O)c2ccccc2n2c(CCC(=O)NC3CCN(Cc4ccccc4)CC3)nnc12,-51.4%
12,COc1ccc(C(=O)N/N=C(\Cc2ncc[nH]2)c2ccccc2)cc1,2.43%
13,O=C(C1CCCCC1)N1CCC(c2nc3ccccc3[nH]2)CC1,-5.51%
14,COc1ccccc1NS(=O)(=O)c1cc(NC(=O)C(C)(C)C)ccc1N1CCOCC1,-36.4%
15,Cc1ccc(NC(=O)CN2CCCN(S(=O)(=O)c3ccc(Br)s3)CC2)cc1,-50.1%
16,COc1ccc(C(=O)Nc2ccccc2C(=O)NC(C)C)cc1OC,-6.82%
17,Cc1nnc(OCc2nc3ccccc3n2C)c2ccccc12,-27.4%
18,Cc1ccc(-n2c(C)nc3ccccc3c2=O)cc1C,-52.2%
19,CC(C)S(=O)(=O)N1CCN(c2ccnc3cc(Cl)ccc23)CC1,-71.6%
20,O=c1[nH]c2ccc(Cl)cc2c(-c2ccccc2)c1N1CCN(c2ccccn2)CC1,6.61%
21,CCOCCCNCc1cn(-c2ccc(F)cc2F)nc1-c1ccccc1C,-48%
